Assay outcomes from PubChem.
Shown is part of a subset that was picked to be rich in hits.
ST2 inh = blocks human ST2 binding to IL-33; Q01638; AlphaLISA ST2-Fc/biotin-IL-33 interaction, 1 h; inhibition, % for hits at 17 µM; actives 2.3% (n = 78,000); AID 1259354; in the data active = inhibition above about 30%
Target sequence (Q01638 whole entry, looked up): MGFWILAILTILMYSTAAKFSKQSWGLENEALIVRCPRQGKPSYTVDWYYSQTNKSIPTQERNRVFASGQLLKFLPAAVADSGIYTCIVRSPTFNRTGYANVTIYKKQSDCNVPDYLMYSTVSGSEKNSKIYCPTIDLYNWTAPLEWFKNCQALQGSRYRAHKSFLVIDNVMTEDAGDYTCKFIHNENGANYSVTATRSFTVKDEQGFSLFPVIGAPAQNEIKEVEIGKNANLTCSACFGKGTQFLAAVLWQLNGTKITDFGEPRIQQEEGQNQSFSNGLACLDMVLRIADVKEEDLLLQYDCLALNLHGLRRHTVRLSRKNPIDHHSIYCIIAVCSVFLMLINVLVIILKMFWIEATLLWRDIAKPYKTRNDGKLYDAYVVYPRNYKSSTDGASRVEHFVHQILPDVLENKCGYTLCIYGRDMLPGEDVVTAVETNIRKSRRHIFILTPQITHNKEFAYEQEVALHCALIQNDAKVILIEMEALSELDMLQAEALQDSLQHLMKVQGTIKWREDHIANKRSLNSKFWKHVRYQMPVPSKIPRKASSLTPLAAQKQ
Large screens that a line does not name were inactive; ! = not active in a repeat.

COc1cccc(Nc2nc(-c3ccc(F)cc3)cs2)c1	none
COc1ccc(CN(C)Cc2nc(C(c3ccccc3)c3ccccc3)no2)c2cccnc12	none
CCOc1cc(C=C2C(=O)c3ccccc3C2=O)ccc1OC(C)C(=O)O (stereo unspecified)	none
Cc1cccc2nc(CSc3nncn3-c3ccccc3)c(Br)n12	none
Cc1nc2c(sc3nc4c(cc32)COC(C)(C)C4)c(=O)n1CCN1CCOCC1	none
Clc1ccccc1OCCCCN1CCNCC1	none
Cc1ccc2oc(-c3cc(N)ccc3O)nc2c1	ST2 inh 45.0%
CC(C)c1ccc(N(C(=O)c2cccs2)C2C=CS(=O)(=O)C2)cc1 (stereo unspecified)	none
Cc1cccc(CSC2=NCCN2C(=O)c2c(F)cccc2F)c1	none
N#CCCCSc1nnnn1-c1ccccc1	none
O=C(c1ccccc1S(=O)(=O)Cc1ccccc1)N1CC[C@H](O)[C@@H](O)C1	none
CCc1cc2c(=O)oc(-c3ccccc3C)nc2s1	ST2 inh 33%
Brc1c(-c2ccccc2)nc2n1-c1ccccc1C2	ST2 inh 44%
CS(=O)(=O)CS(=O)(=O)C1=C(N2CCOCC2)C2CCN1CC2	none
COc1ccccc1NS(=O)(=O)c1ccc(NC(C)=O)cc1	none
CC(C)C(Cn1ccnc1)NCC(=O)Nc1ccc(Cl)cc1F (stereo unspecified)	none
c1ccc2sc([C@H]3CCNC3)nc2c1	ST2 inh 32%
Cc1cc(NC(c2cccc([N+](=O)[O-])c2)c2ccc3cccnc3c2O)no1 (stereo unspecified)	ST2 inh 33.0%
CC(=O)O[C@@H]1[C@@H](OC(C)=O)[C@H](C)O[C@@H](O[C@H]2[C@H](OC/C=C(\C)CC/C=C(\C)CC/C=C(\C)CCC=C(C)C)O[C@H](CO[C@@H]3O[C@@H](C)[C@H](O)[C@@H](O)[C@H]3O)[C@@H](O)[C@@H]2O)[C@@H]1OC(C)=O	none
O=C1Nc2ccccc2/C1=C\c1c(Cl)cccc1Cl	none
CC(C)Oc1ccc(-c2nc(C(N)=O)c3c(n2)n(-c2ccc(F)cc2)c(=O)n3C)cc1	none
CCCOc1ccc2c(oc(=O)c3ccccc32)c1C	none
Fc1ccc(Nc2c(-c3ccco3)nc3ccc(Br)cn23)cc1	none
O=S(=O)(Nc1ccc(S(=O)(=O)Nc2ccc(Cl)cc2)cc1)c1ccccc1	none
O=C1CC(c2ccccc2)=Nc2ccccc2N1	none
CN1CC(n2cnc(-c3ccccc3)c2-c2ccccc2C(=O)O)CCC1=O (stereo unspecified)	none
Cc1noc(CN(C)C(=O)c2ccc(Cn3ccc4ccccc43)o2)n1	none
CCOc1cc(/C=C2\C(=O)Nc3ccc(Br)cc32)c(Br)cc1OC	ST2 inh 41%
CC(=O)N1C(=O)C(=O)c2ccccc21	none
Cc1ccc(Cl)cc1NC(=O)CN1CCN(Cc2ccccc2Cl)S1(=O)=O	none
COc1ccc(Cc2c(O)nc3n(c2=O)CCCS3)cc1	none
O=C(c1ccccc1-c1ccccc1)N1C[C@@H]2[C@H](C1)[C@H]1CC[C@@H]2O1	none
Cc1ccc(S(=O)(=O)N2CN3CN(C2)CN(S(=O)(=O)c2ccc(C)cc2)C3)cc1	ST2 inh 46%
O=C1CC(c2cccc(F)c2)c2cc3c(cc2N1)OCCO3 (stereo unspecified)	none
O=C(Nc1nc2ccc(F)cc2s1)c1ccc(S(=O)(=O)N2CCc3ccccc3C2)cc1	none
CC(c1nc2c(s1)CCCC2)N1Cc2ncccc2C1=O (stereo unspecified)	none
COc1ccccc1C1C=C(Nc2ccccc2)C(=O)N1c1ccccc1 (stereo unspecified)	none
O=C(N1CCN(C2CCCCC2)CC1)C1(S(=O)(=O)c2ccc(Cl)cc2)CC1	none
O=C(CN1C(=O)/C(=C\c2ccc(Cl)cc2)Sc2ccccc21)N1CCOCC1	none
COc1ccc(S(=O)(=O)N=C2C=C(Nc3ccccc3)C(=O)c3ccccc32)cc1	ST2 inh 85.0%
Cc1ccc(C2Nc3c(ccc(C(=O)O)c3C)C3C=CCC32)cc1 (stereo unspecified)	none
COc1cc(/C=C2/SC(=Nc3ccccc3)NC2=O)ccc1O	ST2 inh 38%
COc1cc([N+](=O)[O-])ccc1NC(=O)Cc1ccc(Br)cc1	none
CCCCN(CC)CCNC(=O)c1cc2cc3ccc(Cl)cc3nc2o1	none
CCc1cc(N2CCN3CCN(C)CC3C2)nc(N2CCOCC2)n1 (stereo unspecified)	none
COc1ccc(-n2c(N)c(C#N)c3nc4ccccc4nc32)cc1	none
O=C(O)c1ccc(N2C(=O)c3ccc(Br)cc3C2=O)cc1	none
CC(=O)N(C)c1ccccc1C(=O)O	none
CCc1ccccc1NC(=O)c1ccccc1F	none
O=C(Nc1ccc(Cl)cc1)c1cc2ccccc2oc1=O	none
Cc1ccc(/C=C2/SC(N3CC(C)OC(C)C3)=NC2=O)o1 (stereo unspecified)	none
Cc1ccc(NC(=O)c2cccc(S(=O)(=O)Nc3cccc(C(=O)O)c3)c2)cc1	none
COc1ccc(Br)cc1CC(=O)O	none
COc1ccc(/C=C2\N=C(c3cccc(I)c3)OC2=O)cc1[N+](=O)[O-]	none
CCN(CC)CCCNS(=O)(=O)Cc1ccccc1	none
O=C(CSc1nc2ccccc2s1)Nc1nc2ccc([N+](=O)[O-])cc2s1	none
Cc1ccc(Nc2nnc(C)c(=O)[nH]2)cc1C	none
Cc1oc2cc(OCc3ccccc3)ccc2c(=O)c1Oc1ccccc1	none
COc1ccccc1CNc1ccc([N+](=O)[O-])cn1	none
COc1ccc(C(=O)N2CCN=C2SCc2ccc(Cl)cc2)cc1OC	none
COc1ccc(/C=c2\sc3nnc(-c4ccccc4Cl)n3c2=O)cc1	none
O=C(NC[C@H]1O[C@@H](CO)[C@@H](O)[C@H]1N1CCN(c2ccc(F)cc2)CC1)c1ccc(F)c(Cl)c1	ST2 inh 34%
CCOC(=O)c1cccc(NS(=O)(=O)c2cccc3nsnc23)c1	none
CCc1ccc(Nc2nc(N)nc(CSc3nc(C)cc(C)n3)n2)cc1	none
COc1cc([N+](=O)[O-])cc(C=Nc2ncccc2O)c1O	ST2 inh 42%
Nc1ccc2oc(-c3cc(F)c(F)cc3Cl)nc2c1	none
O=C1CC(c2cccs2)CC2=C1C(c1cccc([N+](=O)[O-])c1)Nc1ccccc1N2 (stereo unspecified)	none
CCc1ccc(CN2CCC3(CCC(=O)N(C)CC3)CC2)nc1	none
Cc1ccc(C)c(S(=O)(=O)NCCCn2c(C(F)(F)F)nc3cccnc32)c1	none
N#C/C(=C\c1ccc(Br)o1)c1nc(-c2ccc(Cl)cc2)cs1	ST2 inh 31%
CCOC(=O)c1sc(=Nc2ccccc2)n(Cc2ccccc2)c1C	none
COc1ccc(-c2cn3ccccc3n2)cc1F	none
COc1cccc(Nc2nc3ccccc3nc2NS(=O)(=O)c2ccc(NC(C)=O)cc2)c1	ST2 inh 37%
CCOc1ccc(-c2nc3s/c(=C\c4ccc(OC)cc4)c(=O)n3n2)cc1	none
COc1cc(/C=C2/SC(=O)NC2=O)c([N+](=O)[O-])cc1OC	none
COc1ccccc1N1CCN(S(=O)(=O)c2c(C)c(C)cc(C)c2C)CC1	none
Cc1cccc(OCC(=O)O)c1C	none
Cc1ccc(C(=O)N[C@H]2CO[C@H]3[C@@H]2OC[C@@H]3n2nnnc2Oc2cccc(N(C)C)c2)cc1	ST2 inh 81%
CCOc1ccc(NC(=O)Cc2ccc(OC)cc2)cc1	none
Cn1c(=O)c2c(-c3ccccc3)n(N)cc2n(C)c1=O	none
COc1ccc(-c2csc(/C(C#N)=C/c3ccc(Br)o3)n2)cc1	ST2 inh 42%
Cn1c(=O)[nH]c(=O)c2c1nc(CN1CCN(c3cccc(Cl)c3)CC1)n2CC(N)=O	none
